Bioassay records as filed in PubChem BioAssay.
CYP2C19 inhib: blockers of cytochrome P450 2C19 activity – biochemical, luminescence, ADME assay, primary screen | CYP2C19 Supersomes, luciferin-H EGE luminescence, 30 min | inhibition, % at 5 µM | hit rate 21% among 96,000 | AID 778, 2007;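 active means CYP2C19 inhibition above a set limit at 5 µM in the primary screen, cut at about 50% in these data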;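 further: plate controls were negative control wells for no effect and 2.5 mM tranylcypromine positive control for full effect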
Target sequence (P33261 whole entry, looked up): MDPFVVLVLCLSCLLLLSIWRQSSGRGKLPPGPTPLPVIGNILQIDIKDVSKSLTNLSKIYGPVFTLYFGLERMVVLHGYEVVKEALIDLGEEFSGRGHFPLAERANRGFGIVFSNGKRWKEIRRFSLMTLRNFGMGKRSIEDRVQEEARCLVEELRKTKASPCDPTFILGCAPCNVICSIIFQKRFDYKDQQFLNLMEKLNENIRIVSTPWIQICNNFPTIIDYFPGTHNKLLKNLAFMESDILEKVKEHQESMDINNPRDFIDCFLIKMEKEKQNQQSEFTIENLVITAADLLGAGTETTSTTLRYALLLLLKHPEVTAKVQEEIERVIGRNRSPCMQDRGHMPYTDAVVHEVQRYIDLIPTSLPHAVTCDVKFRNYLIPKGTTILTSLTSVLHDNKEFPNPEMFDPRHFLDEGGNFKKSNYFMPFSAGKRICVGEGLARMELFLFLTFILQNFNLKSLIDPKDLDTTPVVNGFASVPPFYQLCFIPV
CYP2C9 act: human CYP2C9 activators, primary screen, biochemical, luminescence; hit rate 1.4% among 96,000; activation factor at 5 µM; AID 1024, 2008; Cytochrome P450 2C9 (Homo sapiens), P11712; recombinant CYP2C9, luciferin-H conversion; hits give high values; factor 1 = untreated enzyme, 0 = blocked;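 active means activation factor of 2 or more for CYP2C9 at a 5 µM dose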;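 further: 0 = sulfaphenazole-blocked wells and 1 = vehicle-only wells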
CYP2C9 inh: blockers of cytochrome P450 2C9 activity – biochemical, luminescence, ADME assay, primary screen | CYP2C9 Supersomes, luciferin-H conversion | P11712 | hit rate 20% among 96,000 | AID 777, 2007 | inhibition, % at 5 µM;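 active means blocking of liver enzyme CYP2C9 beyond about 50% at 5 µM, limit read from the data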
PostGolgi yeast: phenotypic screen on post-Golgi transport, primary screen; post-Golgi transport phenotypic cell assay; inhibition, % at 10 µM; hit rate 0.9% among 98,000; AID 739, 2007;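 further: yeast cells grown in 1536-well plates; yeast grown about 18 h at 30C before absorbance read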
CYP2C19 activ: human CYP2C19 activators, primary screen, biochemical, luminescence; 96,000 tested, under 10 active; recombinant CYP2C19, luciferin-H EGE luminescence; hits give high values; 0 = fully inhibited enzyme, 1 = untreated enzyme; AID 1025, 2008; activation factor at 5 µM; Cytochrome P450 2C19 (Homo sapiens), P33261;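 active means activation factor of at least 2 at 5 µM in the primary screen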;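 further: 0 = wells with 2.5 mM tranylcypromine and 1 = vehicle-only wells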
PostGolgi ctrl: growth inhibition of yeast control strain, primary screen, counter-screen for post-Golgi transport modulator project | efflux-deficient yeast background strain, growth absorbance A615, 16 h | hit rate 5% among 98,000 | inhibition, % at 10 µM
Numbers without * were called inactive; x = no result given. Compounds with a hit are over-represented: about 32% of the library has one in this group of screens. Unless noted, no stated cut-off is given here; in the data, active means inhibition above about 30%; inactive means the rest.

SMILES	CYP2C19 inhib	CYP2C9 act	CYP2C9 inh	PostGolgi yeast	CYP2C19 activ	PostGolgi ctrl
O=C(NC(=S)Nc1ccc(Cl)cn1)C(c1ccccc1)c1ccccc1	13	0.7	35	30	0.9	34*
CCOC(=O)C(C)Oc1cccc2c(=O)n(CC(=O)Nc3ccc(OCC)cc3)ccc12 (stereo not given)	8	0.8	21	11	0.9	11
CC(=O)Nc1cccc(NC(=O)CSc2nnnn2C)c1	-6	0.8	21	16	1.1	22
CCn1c(Cc2cccs2)nnc1SCC(=O)Nc1ccc(OC)c(OC)c1	-23	1.2	-25	-6	1.2	6
Cc1ccccc1Nc1nc(N)nc(CSCc2c(C)noc2C)n1	64*	0.4	57*	8	0.4	9
Cc1ccc(S(=O)(=O)NC2(C(=O)O)CCCCC2)cc1	3	0.4	57*	13	1	-5
Cc1cc(NC(=O)c2ccc(N(C)S(=O)(=O)c3ccccc3)cc2)no1	27	0.6	37	-4	0.7	-2
CCCCSc1nnc(-c2c[nH]c3ccccc23)n1C	56*	1	-1	10	0.4	22
Cc1ccc(NC2=Nc3ccccc3CS2)cc1	51*	0.9	13	0	0.5	4
C/C(N)=C(/C#N)C(=O)CSc1nc2ccc(C)cc2[nH]1	88*	0.4	63*	1	0.1	11
CCOc1ccc(Br)cc1S(=O)(=O)Nc1ccccc1N1CCOCC1	78*	0.4	55*	-7	0.2	29
CCOC(=O)CNC(=O)C1CCCN(c2ncccn2)C1 (stereo not given)	0	1.1	-14	-2	1	8
COc1cccc(NC(=O)C2CCCN(S(=O)(=O)c3cccc4nsnc34)C2)c1 (stereo not given)	50*	0.3	67*	-2	0.5	7
CSc1nc2c(c(=O)[nH]1)C(c1ccncc1)C(C(=O)OC(C)C)=C(C)N2 (stereo not given)	89*	0.5	47	16	0.1	7
CCCS(=O)(=O)N1CCC(C(=O)NCc2ccco2)CC1	2	0.9	7	1	1	11
c1ccc(-c2csc(Nc3nc(N4CCOCC4)nc(N4CCOCC4)n3)n2)cc1	20	0.6	44	2	0.8	8
O=C(O)CCNc1ccc2c(c1)OCCO2	2	1	0	-5	1	5
CC(C)NC(=O)N1CCOCCOCCN(C(=O)NC(C)C)CCOCCOCC1	-4	0.9	9	22	1	4
O=C(CCCn1c(=O)oc2ccccc21)N1CCc2ccccc2C1	75*	1	-1	21	0.2	6
COC(=O)c1ccc(NC2=CC(=O)CC(C)(C)C2)cc1	29	0.5	51*	-10	0.7	8
CCN(CC)CCCNC(=O)C1CCN(C(=O)c2cc3sccc3n2Cc2ccc(F)cc2)CC1	10	0.9	14	-2	0.9	19
COC(=O)c1sc2ncccc2c1OCc1ccc(Cl)cc1	-5	0.9	11	-6	1.1	5
COC(=O)c1sc(NC(=O)CSc2nnnn2-c2ccc(C)cc2C)nc1C	48	1	2	-3	0.5	-1
CC(=O)Nc1nonc1-c1nc2ccccc2n1CC1CC1	19	0.6	40	3	0.8	19
O=C(Nc1cc(C(F)(F)F)ccc1Cl)C1CCN(c2nnc(-n3cccc3)s2)CC1	x	x	x	6	x	39*
CCCn1c(NC(=O)c2ccc(Br)cc2)nc2ccccc21	8	1	4	-2	0.9	4
O=C(CSc1nc2ccccc2o1)Nc1nncs1	33	0.4	55*	1	0.7	-11
CCOC(=O)c1cccc(NC(=O)C2CCN(S(=O)(=O)c3cccs3)CC2)c1	88*	0.2	84*	4	0.1	9
